Records with an inconclusive call do not appear. For part of these data: Entries with a potency or affinity are not part of this list. Activity calls are given as the source filed them.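 The calls were made as follows, unless noted: active = compounds killing one labelled cell type while sparing the other, by normalised counts and ratio limits, not self-fluorescent; inactive = the rest.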

Assay [1] can be described thus: EMT-state selective cytotoxicity in co-culture – imaging, PC-3E GFP, TEM4-18 mCherry, primary screen (AID 1345086).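 As to all read-outs here: cells exposed to compound for 72 h before imaging.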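 As to red/green cell ratio (normalised): normalised mesenchymal count divided by normalised epithelial count so high means epithelial killing.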 Particulars: PC-3E GFP / TEM4-18 mCherry co-culture, imaging cell counts, at 1 µM; for red/green cell ratio (normalised): actives lie on both sides, counts scaled to control wells, 1 = unselective.
In assay [2] the target is Mitogen-activated protein kinase 7 (Homo sapiens) (UniProt Q13164). Description: Gal4-ERK5 driven luciferase induction – cell-based, HTS, primary screen (AID 1508626;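 active = luciferase signal above three times the same-plate solvent-only control wells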;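 also: luciferase driven by Gal4-ERK5 fusion binding five Gal4 sites before minimal TATA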). Particulars: HeLa Gal4-ERK5 transactivation, 18 h, at 5 µM, stronger effect = higher value.
The nature of assay [3]: blockers of MitoPT in mitochondria (AID 1580; call rule not given here). Particulars: isolated mitochondria, permeability transition inhibition.
A short description of assay [4]: blockers of polyQ-driven CASP3 activation – cell-based (AID 1583). As to conditions: polyglutamine-induced caspase-3 activation, cell assay; stronger effect = higher value;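 tested at 10 µM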.
Assay [5] can be described thus: yeast 75Q aggregation reduction – 75Q-TubU reporter (AID 1593). Particulars: Yeast 75Q polyglutamine aggregation reporter.
Assay [6] is described as follows: restoration of touch response, mutant HTT neurons – whole organism, C. elegans mechanosensory neurons, N-terminal huntingtin (AID 1599). As to conditions: C. elegans polyQ-huntingtin mechanosensory neurons, stronger effect = higher value.
The nature of assay [7]: blockers of cytochrome c efflux from mitochondria – biochemical, purified mitochondria (AID 1603).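 Also: mouse liver mitochondria challenged with calcium chloride; signal normalized to the plate average as 100%.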 Particulars: stronger effect = lower value.
Assay [8] is described as follows: polyglutamine aggregate formation blockers (AID 1604). As to conditions: polyglutamine-induced protein aggregation inhibition assay; stronger effect = higher value; tested at 2.5 µM.
Assay [9] in a line: glutamate transport activators, MN-1 cells, MN-1 cell line (AID 1612).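 Also: tested at 1 µM final; 0% = mean of DMSO vehicle wells on each plate; positive means more glutamate uptake than control and negative means less.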 Particulars: MN-1 motor neuron cells, stronger effect = higher value.
A short description of assay [10]: 75Q-TubH aggregate inhibition, S. cerevisiae, yeast (AID 1616). As to conditions: S. cerevisiae 75Q-TubH polyglutamine aggregation suppression; stronger effect = higher value.
Assay [11] is described as follows: P. berghei load reduction in hepatocytes – cell-based, HepG2, luciferase luminescence, HepG2 viability, primary screen (AID 624349; in the data active = parasite load remaining mostly below about 12%, no sharp cut-off; inactive = mostly above about 10%;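 also: 100% = mean of DMSO negative control wells on the same plate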). Particulars: P. berghei liver stage in HepG2, luciferase luminescence, concentration not given here; parasite load remaining: stronger effect = lower value; viability: measured here: HepG2 viability without parasites.
[12] abbreviates: measured here: epithelial PC-3E GFP cell survival.
Where [13] appears, read: measured here: mesenchymal TEM4-18 mCherry cell survival.

Sequence of Mitogen-activated protein kinase 7 (Homo sapiens) (Q13164 whole entry, looked up, the tested form may be a part): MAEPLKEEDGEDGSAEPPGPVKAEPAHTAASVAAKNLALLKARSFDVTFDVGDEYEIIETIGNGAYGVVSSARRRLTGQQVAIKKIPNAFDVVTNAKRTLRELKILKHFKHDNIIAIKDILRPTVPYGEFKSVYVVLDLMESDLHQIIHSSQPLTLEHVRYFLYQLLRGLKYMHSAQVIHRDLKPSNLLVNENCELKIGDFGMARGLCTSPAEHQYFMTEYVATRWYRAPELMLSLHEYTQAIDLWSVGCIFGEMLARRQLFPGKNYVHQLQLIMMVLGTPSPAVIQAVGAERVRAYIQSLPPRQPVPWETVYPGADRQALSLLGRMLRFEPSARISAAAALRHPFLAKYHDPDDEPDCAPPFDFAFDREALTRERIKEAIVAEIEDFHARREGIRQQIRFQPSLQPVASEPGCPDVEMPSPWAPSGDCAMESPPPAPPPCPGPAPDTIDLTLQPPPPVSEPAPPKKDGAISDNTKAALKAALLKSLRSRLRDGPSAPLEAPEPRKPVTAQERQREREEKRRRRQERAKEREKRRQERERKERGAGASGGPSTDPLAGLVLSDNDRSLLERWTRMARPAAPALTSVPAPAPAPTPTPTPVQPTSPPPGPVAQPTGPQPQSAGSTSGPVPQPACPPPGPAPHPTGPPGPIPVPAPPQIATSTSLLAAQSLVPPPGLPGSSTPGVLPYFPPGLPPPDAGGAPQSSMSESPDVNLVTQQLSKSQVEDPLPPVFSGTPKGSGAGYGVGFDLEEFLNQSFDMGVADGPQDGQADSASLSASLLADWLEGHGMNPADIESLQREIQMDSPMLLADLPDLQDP

For `CC(=O)Oc1cc2c(c(C)c1OC(C)=O)CC=C1[C@@]2(C)CC[C@@]2(C)C3C[C@](C)(C(=O)O)CC[C@]3(C)CC[C@]12C` (some centres undefined), the red/green cell ratio (normalised) in assay [1] is 0.58 (inactive). Also, the normalised cell number in [1] (setting [12]) amounted to 1.06; in assay [1] (setting [13]) it was 0.62. Moreover, the luciferase signal in assay [2] was 48 AU (inactive).
In the same order, the values of `CC(=O)OCC(OC(C)=O)C(OC(C)=O)C(OC(C)=O)C(OC(C)=O)C(COC(C)=O)OC(C)=O` (centres undefined) are 1.06 (inactive), 0.99, 1.05 and 80 AU (inactive).
The corresponding values for `C=CCS(=O)C[C@H](N)C(=O)O` (some centres undefined) are 0.94 (inactive), 1.04, 0.98 and 128 AU (inactive).
The corresponding values for `CC1=CC(=O)C2C(C)(C)CCC[C@]2(C)[C@@]1(O)CCc1ccoc1` (some centres undefined) are 1.02 (inactive), 0.94, 0.96 and 128 AU (inactive).
With `O=c1cc(-c2ccc(O)cc2)oc2cc(O)ccc12`, in assay [1], the red/green cell ratio (normalised) is 0.77 (inactive). Moreover, the normalised cell number was 1.28 in assay [1] (setting [12]) and 0.98 in assay [1] (setting [13]). Moreover, the luciferase signal in assay [2] was 180 AU (active).
The corresponding values for `O=c1cc(-c2ccccc2)oc2cccc(O)c12` are 0.94 (inactive), 1.1, 1.03 and 104 AU (inactive).
As for `CC(C)c1ccc2c(c1)CCC1C(C)(C(N)=O)CCCC21C` (centres undefined), in assay [1], the red/green cell ratio (normalised) is 1.04 (inactive). Also, the normalised cell number in assay [1] (setting [12]) worked out at 1.22; in assay [1] (setting [13]), 1.27. Moreover, the luciferase signal in assay [2] is 64 AU (inactive).
On to `COC1=CC(=O)C(O)=C/C1=C\C=C\c1ccccc1`, for which the red/green cell ratio (normalised) in [1] was 1.11 (inactive). The normalised cell number in [1] (setting [12]) worked out at 0.95; in [1] (setting [13]) it was 1.06. The luciferase signal in assay [2] was 12 AU (inactive).
In the same order, the values of `COc1cc(O)c(C(=O)/C=C/c2ccc(OC)c(O)c2)c(OC)c1` are 1.01 (inactive), 0.89, 0.9 and 84 AU (inactive).
For the compound `CC1(C)C(=O)[C@@H]2C[C@@]3(O)C4=CC(=O)O[C@@H](c5ccoc5)[C@]4(C)CCC3C(C)(C2=O)[C@H]1CC(=O)O` (some centres undefined), in [1], the red/green cell ratio (normalised) was 1 (inactive). Further, the normalised cell number in [1] (setting [12]) and in [1] (setting [13]) was 1.01 throughout. Besides, in [2], the luciferase signal is 20 AU (inactive).
With `COc1ccc(-c2oc3cc(OC)c(OC)c(OC)c3c(=O)c2OC)cc1`, the red/green cell ratio (normalised) in assay [1] is 1.04 (inactive). Besides, the normalised cell number was determined as 1.02 in assay [1] (setting [12]) and 1.05 in assay [1] (setting [13]). The luciferase signal in assay [2] is 72 AU (inactive).
Take `O=C(O)/C=C/C=C/c1ccccc1`: in assay [1], the red/green cell ratio (normalised) was 1.01 (inactive). For the same compound, the normalised cell number in [1] (setting [12]) and in [1] (setting [13]) was 0.93 throughout. Also, the luciferase signal in [2] is 64 AU (inactive).
For the compound `O=C(/C=C/c1ccccc1)c1ccc(O)cc1O`, the red/green cell ratio (normalised) in [1] was 0.95 (inactive). Besides, the normalised cell number was 1.05 in [1] (setting [12]) and 1 in assay [1] (setting [13]). Besides, the luciferase signal in assay [2] is 52 AU (inactive).
As to `CN(C)CC(=O)OC[C@@H](O)[C@@H](O)[C@H](O)[C@@H](O)C(=O)O`, the red/green cell ratio (normalised) in assay [1] was 1.02 (inactive). Also, the normalised cell number in [1] (setting [12]) is 1.08; in assay [1] (setting [13]) it was 1.1. The luciferase signal in [2] is 36 AU (inactive).
The corresponding values for `CNc1ccccc1C(=O)N1CCc2c([nH]c3ccccc23)C1=O` are 1.01 (inactive), 0.95, 0.96 and 56 AU (inactive).
The corresponding values for `COc1ccc(-c2cc(=O)c3c(O)cc(OC)c(OC)c3o2)c(OC)c1` are 1.02 (inactive), 0.97, 0.99 and 108 AU (inactive).
The corresponding values for `Cc1c(S(=O)(=O)O)oc2c1C(=O)C(=O)c1c-2ccc2c1CCCC2(C)C` are 0.95 (inactive), 1.24, 1.18 and 48 AU (inactive).
`COc1cc2c(cc1OC)-c1c(oc3cc(O)cc(O)c3c1=O)CO2`: the red/green cell ratio (normalised) in assay [1] was 1.08 (inactive). Also, the normalised cell number amounted to 1.02 in [1] (setting [12]) and 1.09 in assay [1] (setting [13]). The luciferase signal in [2] is 16 AU (inactive).
The corresponding values for `C=CC(C1=CC(=O)C=CC1=O)c1ccccc1` (centres undefined) are 0.88 (inactive), 1.13, 1 and 64 AU (inactive).
As to `O=C(O)c1ccc2c(c1)OCO2`, the red/green cell ratio (normalised) in assay [1] was 1.05 (inactive). Also, the normalised cell number in [1] (setting [12]) amounted to 1; in assay [1] (setting [13]) it was 1.05. In assay [2], the luciferase signal was 48 AU (inactive).
In the case of `CC1(C)C(=O)C=C[C@@]2(C)C1CC(=O)[C@]1(C)C2CC[C@@]2(C)[C@H](c3ccoc3)OC(=O)[C@H]3O[C@]321` (some centres undefined), the red/green cell ratio (normalised) in assay [1] is 1.47 (inactive). Further, the values for the normalised cell number in [1] (setting [12]) and in assay [1] (setting [13]) were 0.82 and 1.21, respectively. Further, in assay [2], the luciferase signal is 16 AU (inactive).
`CC[C@@H](C(=O)[C@@H](C)[C@@H](O)[C@H](C)[C@@H]1O[C@@H]([C@@H](CC)C(=O)O)CC[C@@H]1C)[C@H]1OC2(C=C[C@@H](O)[C@]3(CC[C@@](C)([C@H]4CC[C@](O)(CC)[C@H](C)O4)O3)O2)[C@H](C)C[C@@H]1C` (some centres undefined): the EC50 in assay [3] was 100 nM (active). In assay [4], this compound registered an inhibition of 40.3%. Further, in [5], the score is 0.53. In addition, the rescue above control in assay [6] was -3.48. In [7], the cytochrome c release ratio came to 1.06. This compound displayed an inhibition of aggregation in assay [8] of 61.1%. For the same compound, the glutamate uptake change in assay [9] is -41.6%. For the same compound, the aggregation suppression score in assay [10] turned out to be 0.25. Besides, in [11], the parasite load remaining is -5.04% (inactive) and the viability worked out at 82%. Besides, the red/green cell ratio (normalised) in assay [1] was 0.65 (active). The same compound gave a normalised cell number in assay [1] (setting [12]) of 0.55. Also, the normalised cell number in assay [1] (setting [13]) was 0.36. For the same compound, the luciferase signal in assay [2] was 36 AU (inactive).
Regarding `C[C@]12CCC3c4ccc(OC(=O)c5ccccc5)cc4CCC3C1CCC2=O` (some centres undefined), the red/green cell ratio (normalised) in assay [1] is 0.85 (inactive). Moreover, the values for the normalised cell number in [1] (setting [12]) and in assay [1] (setting [13]) were 1.24 and 1.05, respectively. The luciferase signal in assay [2] is 40 AU (inactive).
With `CC(=O)OCC(=O)[C@@]1(O)CCC2C3CCC4=CC(=O)C=C[C@]4(C)[C@@]3(F)[C@@H](O)C[C@@]21C` (some centres undefined), in assay [1], the red/green cell ratio (normalised) was 0.75 (inactive). For the same compound, the normalised cell number in assay [1] (setting [12]) worked out at 1.27; in assay [1] (setting [13]), 0.95. Moreover, the luciferase signal in [2] is 76 AU (inactive).
In the same order, the values of `O=c1cc(-c2ccc(O)cc2)oc2ccc(O)cc12` are 1 (inactive), 0.97, 0.97 and 52 AU (inactive).
Turning to `O=C(O)/C=C/C=C/c1ccc2c(c1)OCO2`, in assay [1], the red/green cell ratio (normalised) was 1.14 (inactive). Moreover, the normalised cell number in [1] (setting [12]) came out at 0.9; in assay [1] (setting [13]) it was 1.03. The luciferase signal in assay [2] is 24 AU (inactive).

What is called EC50 is the midpoint of the concentration-response curve. A word on the inhibition: it is how much of the control response was suppressed. As usually defined, the viability is a per cent measure of how many cells are alive, often set against a control.

Source of the values: PubChem BioAssay.
